Several values for one entry are separate records, joined by “and”; a condition that tells them apart may be missing. Identical values can stand only once. In all, about 5,500 compounds went through this assay and about 2,000 (36%) were called active. Inconclusive results (about 18%) are left out. Rule as the data show it: active = normalized growth mostly below about 0.91 (no sharp cut-off); inconclusive = no clear call, values can overlap the other calls; inactive = mostly above about 0.92. Some of the results follow.
Test: chemical genetic growth profiling, strain panel (AID 1159580);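 also: tested at 20 µM; growth read once vehicle control cultures reached saturation at 30 °C; 1 = growth at the plate median or of vehicle wells; lower values mean less growth of the strain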
Conditions: growth OD

Measured: normalized growth

Cc1ccc(S(=O)(=O)NC(=O)NN2CCCCCC2)cc1
inactive: S. cerevisiae deletion strains, locus YJR075W, strain HOC1, hits give low values 1.03 | S. cerevisiae deletion strains, locus YKL009W, strain mrt4, hits give low values 1.03 | S. cerevisiae deletion strains, locus YKL068W, hits give low values 0.988 | S. cerevisiae deletion strains, locus YKL085W, strain MDH1 (second series), hits give low values 0.977 | S. cerevisiae deletion strains, locus YKL085W, strain MDH1, hits give low values 0.977 | S. cerevisiae deletion strains, locus YKL160W, strain elf1, hits give low values 0.957 | S. cerevisiae deletion strains, locus YKL190W, strain CNB1, hits give low values 1 | S. cerevisiae deletion strains, locus YKR001C, strain vps1, hits give low values 0.981 | S. cerevisiae deletion strains, locus YKR026C, strain gcn3, hits give low values 0.992 | S. cerevisiae deletion strains, locus YKR091W, strain srl3, hits give low values 0.983 | S. cerevisiae deletion strains, locus YLL001W, strain dnm1, hits give low values 0.982 | S. cerevisiae deletion strains, locus YLL026W, hits give low values 0.995 | S. cerevisiae deletion strains, locus YLL041C, strain sdh2, hits give low values 0.99 | S. cerevisiae deletion strains, locus YLR027C, strain aat2, hits give low values 0.99 | S. cerevisiae deletion strains, locus YLR039C, strain RIC1, hits give low values 0.954 | S. cerevisiae deletion strains, locus YLR058C, strain SHM2, hits give low values 0.992 | S. cerevisiae deletion strains, locus YLR102C, strain apc9, hits give low values 0.985 | S. cerevisiae deletion strains, locus YLR113W, strain HOG1, hits give low values 1.03 | S. cerevisiae deletion strains, locus YLR221C, strain rsa3, hits give low values 1.02 | S. cerevisiae deletion strains, locus YLR258W, strain gsy2, hits give low values 0.98 | S. cerevisiae deletion strains, locus YLR262C, strain YPT6 (second series), hits give low values 0.961 | S. cerevisiae deletion strains, locus YLR262C, strain YPT6, hits give low values 0.962 | S. cerevisiae deletion strains, locus YLR268W, strain sec22, hits give low values 0.983 | S. cerevisiae deletion strains, locus YLR320W, strain mms22, hits give low values 0.996 | S. cerevisiae deletion strains, locus YLR330W, strain CHS5, hits give low values 0.994 | S. cerevisiae deletion strains, locus YLR342W, strain FKS1 (second series), hits give low values 0.941 | S. cerevisiae deletion strains, locus YLR342W, strain FKS1, hits give low values 0.987 | S. cerevisiae deletion strains, locus YLR357W, strain rsc2, hits give low values 0.928 | S. cerevisiae deletion strains, locus YLR370C, strain arc18, hits give low values 0.968 | S. cerevisiae deletion strains, locus YLR371W, strain rom2, hits give low values 0.977 | S. cerevisiae deletion strains, locus YLR384C, strain iki3, hits give low values 0.992 | S. cerevisiae deletion strains, locus YLR418C, strain cdc73, hits give low values 0.989 | S. cerevisiae deletion strains, locus YML016C, strain PPZ1, hits give low values 0.991 | S. cerevisiae deletion strains, locus YML032C, strain rad52, hits give low values 0.992 | S. cerevisiae deletion strains, locus YML120C, strain ndi1, hits give low values 1 | S. cerevisiae deletion strains, locus YML124C, strain tub3, hits give low values 0.988 | S. cerevisiae deletion strains, locus YMR058W, strain fet3, hits give low values 0.994 | S. cerevisiae deletion strains, locus YMR078C, strain ctf18, hits give low values 0.968 | S. cerevisiae deletion strains, locus YMR125W, strain sto1, hits give low values 0.988 | S. cerevisiae deletion strains, locus YMR129W, hits give low values 0.987 | S. cerevisiae deletion strains, locus YMR205C, strain PFK2, hits give low values 1.01 | S. cerevisiae deletion strains, locus YMR223W, strain ubp8, hits give low values 0.97 | S. cerevisiae deletion strains, locus YMR231W, strain pep5, hits give low values 0.986 | S. cerevisiae deletion strains, locus YMR263W, strain SAP30, hits give low values 0.998 | S. cerevisiae deletion strains, locus YMR307W, strain GAS1, hits give low values 0.956 and 1 | S. cerevisiae deletion strains, locus YNL067W, strain RPL9B, hits give low values 1.02 | S. cerevisiae deletion strains, locus YNL071W, strain lat1, hits give low values 0.99 | S. cerevisiae deletion strains, locus YNL128W, strain TEP1, hits give low values 0.988 | S. cerevisiae deletion strains, locus YNL153C, strain GIM3, hits give low values 1.05 and 1 | S. cerevisiae deletion strains, locus YNL175C, strain NOP13, hits give low values 0.991 | S. cerevisiae deletion strains, locus YNL183C, strain NPR1, hits give low values 0.946 | S. cerevisiae deletion strains, locus YNL197C, strain WHI3, hits give low values 0.974 | S. cerevisiae deletion strains, locus YNL209W, strain ssb2, hits give low values 0.968 | S. cerevisiae deletion strains, locus YNL224C, strain SQS1, hits give low values 1 | S. cerevisiae deletion strains, locus YNL233W, strain BNI4, hits give low values 1.04 | S. cerevisiae deletion strains, locus YNL248C, strain rpa49, hits give low values 0.961 | S. cerevisiae deletion strains, locus YNL250W, strain rad50, hits give low values 0.949 | S. cerevisiae deletion strains, locus YNL271C, strain bni1, hits give low values 0.983 | S. cerevisiae deletion strains, locus YNL298W, strain CLA4, hits give low values 0.965 | S. cerevisiae deletion strains, locus YNL307C, strain MCK1, hits give low values 0.983 | S. cerevisiae deletion strains, locus YNL322C, strain KRE1 (second series), hits give low values 0.965 | S. cerevisiae deletion strains, locus YNL322C, strain KRE1, hits give low values 1 | S. cerevisiae deletion strains, locus YNR049C, strain mso1, hits give low values 0.967 | S. cerevisiae deletion strains, locus YNR052C, strain pop2, hits give low values 0.974 | S. cerevisiae deletion strains, locus YOL006C, strain TOP1, hits give low values 1.02 | S. cerevisiae deletion strains, locus YOL012C, strain htz1 1.06 | S. cerevisiae deletion strains, locus YOL147C, strain pex11, hits give low values 0.975 | S. cerevisiae deletion strains, locus YOR001W, strain rrp6, hits give low values 1.03 | S. cerevisiae deletion strains, locus YOR061W, strain CKA2, hits give low values 0.994 | S. cerevisiae deletion strains, locus YOR069W, strain VPS5, hits give low values 0.994 | S. cerevisiae deletion strains, locus YOR070C, strain gyp1, hits give low values 0.979 | S. cerevisiae deletion strains, locus YOR080W, strain dia2, hits give low values 0.979 | S. cerevisiae deletion strains, locus YOR083W, strain WHI5 (second series), hits give low values 0.971 | S. cerevisiae deletion strains, locus YOR083W, strain WHI5, hits give low values 0.927 | S. cerevisiae deletion strains, locus YOR106W, strain vam3, hits give low values 0.984 | S. cerevisiae deletion strains, locus YOR136W, strain idh2, hits give low values 0.984 | S. cerevisiae deletion strains, locus YOR144C, strain elg1, hits give low values 0.974 | S. cerevisiae deletion strains, locus YOR184W, strain ser1, hits give low values 1 | S. cerevisiae deletion strains, locus YOR231W, strain MKK1, hits give low values 1 | S. cerevisiae deletion strains, locus YOR265W, strain rbl2, hits give low values 1 | S. cerevisiae deletion strains, locus YOR270C, strain vph1, hits give low values 1.02 | S. cerevisiae deletion strains, locus YOR290C, strain snf2, hits give low values 0.957 | S. cerevisiae deletion strains, locus YOR316C, strain cot1, hits give low values 0.992 | S. cerevisiae deletion strains, locus YPL051W, strain arl3, hits give low values 0.969 | S. cerevisiae deletion strains, locus YPL078C, strain atp4, hits give low values 0.98 | S. cerevisiae deletion strains, locus YPL106C, strain sse1, hits give low values 0.957 | S. cerevisiae deletion strains, locus YPL240C, strain hsp82, hits give low values 0.988 | S. cerevisiae deletion strains, locus YPL241C, strain CIN2, hits give low values 0.999 | S. cerevisiae deletion strains, locus YPL256C, strain CLN2, hits give low values 1.01 | S. cerevisiae deletion strains, locus YPR119W, strain clb2, hits give low values 0.983 | S. cerevisiae deletion strains, locus YPR141C, strain kar3, hits give low values 0.976 | S. cerevisiae deletion strains, locus YPR163C, strain tif3, hits give low values 0.982 | S. cerevisiae deletion strains, locus YPR167C, strain met16, hits give low values 0.991 | S. cerevisiae deletion strains, strain wtn01, hits give low values 1.01 | S. cerevisiae strains, strain wild type, hits give low values 1
